Screens deposited in PubChem by Broad Institute.
The sample as a whole holds a higher share of hits than the screen did.
ERAP1 inh: human ERAP1 aminopeptidase inhibitors, primary screen, biochemical, single point, plate reader. inhibition, % at 10.7 µM. AID 652197, 2013. Endoplasmic reticulum aminopeptidase 1 (Homo sapiens), Q9NZ08. 340,000 tested, 0.15% active. recombinant ERAP1, Leu-AMC fluorescence, 60 min;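 active = mean replicate inhibition of at least 30%, or all replicates individually reaching that 30% level; inactive = mean below 30% and not every replicate reaching it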
SIRT5 inh: SIRT5 desuccinylase inhibitors, primary screen, biochemical, fluorescence imaging, single point, set 5 | inhibition, % at 15 µM | Purified SirT5, succinyl-peptide AMC, trypsin-coupled fluorescence | NAD-dependent protein deacylase sirtuin-5, mitochondrial (Homo sapiens), Q9NXA8 | 330,000 tested, 1.1% active; in the data active = inhibition above about 15%
ERp5 inh: inhibitors of ERp5-driven insulin aggregation, primary screen, biochemical, turbidity, absorbance 650 nm, single point; 90 min; Protein disulfide-isomerase A6 (Homo sapiens), Q15084; inhibition, % at 9.99 µM; 350,000 tested, 0.05% active; AID 651711, 2012;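 active = mean replicate inhibition above about 25%, with every replicate also reaching it, limit read from the data, passing the limit was not always enough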
Target sequence (Q15084 whole entry, looked up): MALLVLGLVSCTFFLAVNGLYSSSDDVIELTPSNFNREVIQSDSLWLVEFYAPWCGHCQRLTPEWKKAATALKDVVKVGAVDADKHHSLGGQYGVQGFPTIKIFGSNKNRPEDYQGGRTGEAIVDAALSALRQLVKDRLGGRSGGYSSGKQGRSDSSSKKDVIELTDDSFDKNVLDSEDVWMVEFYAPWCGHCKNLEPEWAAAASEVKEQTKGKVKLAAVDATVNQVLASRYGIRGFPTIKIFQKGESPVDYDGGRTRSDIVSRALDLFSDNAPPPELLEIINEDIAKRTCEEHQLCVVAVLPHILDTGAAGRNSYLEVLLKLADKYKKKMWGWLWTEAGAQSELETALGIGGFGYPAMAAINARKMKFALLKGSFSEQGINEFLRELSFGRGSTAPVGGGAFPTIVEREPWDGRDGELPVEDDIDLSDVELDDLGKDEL
HDAC3 inhib: HDAC3 deacetylase inhibitors, primary screen, biochemical, fluorescence, cell-free homogeneous | 320,000 tested, 0.15% active | Histone deacetylase 3 (Homo sapiens), O15379 | recombinant HDAC3, fluorogenic peptide/trypsin coupled | inhibition, % at 8.3 µM; in the data active = inhibition above about 26%, passing the limit was not always enough
PDI inh: inhibitors of human PDI, primary screen, biochemical, turbidity, single point, plate reader. PDI insulin aggregation turbidity, A650, 90 min. 350,000 tested, 0.052% active. inhibition, % at 10 µM. AID 588391, 2011;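 active = mean inhibition across replicates of 30% or more, whatever share of single replicates reach that level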
Numbers stand for hits; - = inactive; . = no result shown.

SMILES | ERAP1 inh | SIRT5 inh | ERp5 inh | HDAC3 inhib | PDI inh
COc1ccccc1C#Cc1ccc2c(c1)O[C@@H](CN(C)C(C)=O)[C@H](C)CN([C@@H](C)CO)S2(=O)=O | - | - | - | . | .
COc1ccc(CNC(=O)c2cc(=O)c3cc(C)cc(C)c3o2)cc1 | - | 24 | - | - | -
Cc1noc(C)c1NC(=O)N[C@H]1CC[C@H](CCNC(=O)C2CC2)O[C@H]1CO | - | 18 | - | . | .
COc1ccccc1-c1cccc(-c2nc(C(=O)Nc3nccs3)cc3c2[C@@H](CCO)N(C(=O)CC2CC2)C3)c1 | 45 | 16 | - | . | .
C[C@H]1CN([C@@H](C)CO)C(=O)c2cc(NC(=O)Nc3ccc(C(F)(F)F)cc3)ccc2O[C@H]1CN(C)C(=O)Nc1ccc2c(c1)OCO2 | - | - | - | . | .
CCn1cc(C(=O)O)c(=O)c2cnc(N3CCN(C(=S)NC(=O)c4ccc(OC)cc4)CC3)nc21 | - | 29 | - | - | -
CO[C@H]1CN(C)C(=O)c2cc(NS(=O)(=O)c3cccc(F)c3)ccc2OC[C@H](C)N(Cc2cc(F)ccc2F)C[C@@H]1C | - | 16.0 | - | . | .
C=CCNC(=O)CNS(=O)(=O)c1ccc(F)cc1 | - | 17.8 | - | - | -
CC1(C)CC[C@]2(C(=O)O)CC[C@]3(C)C(=CC[C@@H]4[C@@]5(C)CC[C@H](O[C@@H]6O[C@H](C(=O)O)[C@@H](O)[C@H](O[C@@H]7OC[C@H](O)[C@H](O)[C@H]7O)[C@H]6O)C(C)(C)[C@@H]5CC[C@]43C)[C@@H]2C1 | . | . | - | - | 88
Cc1ccc(NC(=O)C2CCN(C(=O)c3ccco3)CC2)cc1C | - | 79 | - | - | -
COc1ccc(NC(=O)CSc2nnc(NC(=O)C3CC3)s2)cc1OC | - | - | 26 | - | -
COc1ccc(CN(C)CCCn2cnc3c(OCc4ccccc4)ncnc32)cc1 | - | - | - | . | -
COC(=O)[C@H]1[C@H](CO)[C@H]2Cn3c(ccc(C4=CCCCC4)c3=O)[C@H]2N1C(=O)C1CC1 | - | - | - | . | .
CN1/C(=C/C(=S)NC(=O)C2CCC2)C(C)(C)c2ccccc21 | - | 15 | - | - | -
COc1ccc(CN(C)C[C@H]2Oc3ccc(NS(=O)(=O)c4ccc(F)cc4)cc3C(=O)N([C@H](C)CO)C[C@H]2C)cc1 | - | - | - | . | .
CCCC#Cc1ccc2c(c1)O[C@@H](CN(C)C(=O)Nc1ccccc1F)[C@H](C)CN([C@@H](C)CO)S2(=O)=O | - | 17 | - | . | .
Cc1ccc(NC(=O)COCC(=O)Nc2ccc(C)cc2)cc1 | - | - | - | - | -
C[C@@H]1CN([C@@H](C)CO)C(=O)c2cc(NS(=O)(=O)c3ccc(Cl)cc3)ccc2O[C@@H](C)CCCCO[C@@H]1CN(C)Cc1ccccc1 | - | 18 | - | . | .
CC(=O)Nc1ccc(C=NNc2ccc(S(=O)(=O)Nc3ccccc3C(=O)O)cc2[N+](=O)[O-])cc1 | - | 17 | - | - | -
O=C(CN1CCN(S(=O)(=O)N2CCOCC2)CC1)Nc1ccc(Cl)c(Cl)c1 | 122 | - | - | - | -
O=C(O)CNS(=O)(=O)c1ccc(F)cc1 | . | . | . | - | -
CCC(=O)N1[C@@H]2Cn3c(ccc(/C=C/c4ccccc4)c3=O)[C@H]1[C@@H](C(=O)N1CCOCC1)[C@@H]2CO | - | - | - | . | .
CCC(=O)N/C(N)=N/c1nc(C)c2cc(C)c(C)cc2n1 | . | 18 | - | - | -
C[C@H](CO)N1C[C@H](C)[C@@H](CN(C)Cc2ccncc2)Oc2ccc(NC(=O)CCCCCC(=O)Nc3ccccc3N)cc2C1=O | - | - | - | 90 | -
Nc1nnc(CC(=O)N/N=C/c2ccc(-c3cccc(C(=O)O)c3)o2)s1 | - | 20 | - | - | -
SMILES | ERAP1 inh | SIRT5 inh | ERp5 inh | HDAC3 inhib | PDI inh
CCn1c(/C=C/c2ccccc2)nc2ccccc21 | . | . | . | - | -
O=C(O)c1ccccc1NS(=O)(=O)c1ccc(NNC(=S)Nc2ccc(OC(F)F)cc2)c([N+](=O)[O-])c1 | - | 24 | - | . | -
C[C@H](CO)N1C[C@H](C)[C@H](CN(C)C(=O)Cc2ccncc2)Oc2ncc(C#CC3(O)CCCC3)cc2C1=O | - | - | - | . | .
COc1ccc(C(C)=NNc2ccc([N+](=O)[O-])cc2S(=O)(=O)Nc2ccccc2C(=O)O)c(OC)c1 | - | 15 | - | - | -
COc1ccc([C@H]2CC(=O)C=C(c3ccc4ccccc4c3)C2)cc1OC | - | 15.1 | - | - | -
C#CCOCCOCCOCCNc1nc(N2CCN(C(=O)CCCCCCCCCCNC(=O)[C@H](CCCCN)n3cc(CCCC(=O)O)nn3)CC2)nc(N2CCN(C(=O)CCCCCCCCCCNC(=O)[C@H](CCCN=C(N)N)n3cc(C[C@@H](C)CC)nn3)CC2)n1 | . | . | . | - | -
CCOC(=O)c1ccc2c(c1)C(=O)N(C1CCCCC1)C2=O | - | - | - | - | -
CO[C@@H]1CN(C)C(=O)c2ccc(NC(=O)c3ccccc3)cc2OC[C@@H](C)N(CC2CC2)C[C@H]1C | - | - | - | . | .
CN(C)C(=O)c1cccc(-c2ccc([C@H]3[C@@H](CO)N4CCCCN(C(=O)C5CCCC5)C[C@H]34)cc2)c1 | - | - | - | . | .
CC(C)C#Cc1ccc2c(c1)O[C@@H](CN(C)C(=O)c1cnccn1)[C@H](C)CN([C@H](C)CO)S2(=O)=O | - | - | - | . | .
O=C(Nc1cc(F)ccc1F)N1CC(=O)N2[C@H](CO)[C@@H](c3ccc(C#CC4CCCCC4)cc3)[C@@H]2C1 | - | 18 | - | . | .
COc1cc(/C=N/NC(=O)c2cc(C)oc2C)cc(OC)c1OC | - | - | - | - | -
CCOC(=O)c1nc2sc3c(c2c(=O)[nH]1)CCCC3 | . | . | . | - | -
O=C(C[C@@H]1CC[C@@H]2[C@H](COC[C@@H](O)CN2C(=O)C2CC2)O1)NCc1ccncc1 | - | - | - | . | .
CS(=O)(=O)N1[C@@H](CO)[C@@H](c2ccccc2)C12CN(C(=O)c1ccccc1F)C2 | - | 19 | - | . | .
CC=Cc1ccc2n(c1=O)C[C@H]1[C@H](CO)[C@@H](C(=O)NCC3CC3)N(Cc3ccccc3)[C@@H]21 (mixture of isomers) | - | - | - | . | .
CNc1nc(NCCOc2ccccc2Cl)c2sccc2n1 | - | - | - | . | -
C[C@H]1CN([C@@H](C)CO)C(=O)CCCn2cc(nn2)CO[C@H]1CN(C)S(=O)(=O)c1cccc(F)c1 | - | - | - | . | .
CCC1CN(C(=O)N2CCC(C(=O)Nc3ccccc3F)CC2)c2ccccc2O1 (stereo not drawn) | - | 19 | - | - | -
CCC(=O)N(C)C[C@@H]1Oc2cc(C#CCN(C)C)ccc2S(=O)(=O)N([C@@H](C)CO)C[C@H]1C | - | - | - | . | .
Cc1cccc(C)c1NC(=S)N(CCc1ccncc1)C(C)C | - | 16 | - | - | -
Cc1cnc(NC(=O)c2cc3ccccc3o2)s1 | - | 111.7 | - | - | -
CCCCCOC(=O)C1=C(C)NC(=O)NC1c1ccc2c(c1)OCO2 (stereo not drawn) | - | . | - | - | -
CCCNC(=O)C[C@@H]1CC[C@@H]2[C@H](COC[C@@H](O)CN2Cc2ccccc2F)O1 | - | - | - | . | .
